E coli growth-1 = E. coli V3065 growth inhibition, primary screen, counter-screen for AddAB inhibitor project, absorbance, OD600. 0.27% of 330,000 active. 18 h. inhibition, % at 11.9 µM;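 active = inhibition above the campaign's mean inhibition across all tested compounds plus 3 SD, cut at about 9.9% in these data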;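 also: uninfected addAB+ strain grown without phage in ampicillin broth; 0% = DMSO wells and 100% = ciprofloxacin 0.95 µg/ml wells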
Tat transport = E. coli Tat export inhibitors, primary screen, MC4100, TorA-mCherry reporter, fluorescence, single point; inhibition, % at 10 µM; 0.036% of 340,000 active;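 active = mean replicate inhibition at least 50% and at least half of replicates individually reaching 50%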;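 also: exported cargo escapes ClpAP degradation while cytoplasmic cargo is degraded and loses fluorescence; 0% = median of neutral control wells and 100% = median of NaSCN control wells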
E coli growth-2 = E. coli growth inhibition, primary screen, OD600; Escherichia coli growth, 23 h; hits give low values; OD600 absorbance (no concentration beside the values); 0.21% of 330,000 active;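 active = OD600 absorbance below the run mean of sample wells minus 3.6 SD, in any replicate, cut at about 0.56 in these data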
AddAB inh = growth inhibition of E. coli expressing H. pylori AddAB, primary screen, AddAB inhibitor project, absorbance. inhibition, % at 11.9 µM. 0.29% of 330,000 active. AID 435030, 2010; in the data active = inhibition above about 12%;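 also: 0% = vehicle wells of infected cells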
phage Ecoli inh = growth loss of phage-infected E. coli, primary screen, RecBCD inhibitor project, absorbance, with phage, HTS; 0.26% of 360,000 active; AID 651602, 2012; inhibition, % at 11.9 µM; in the data active = inhibition above about 11%
AddAB conf = growth loss of phage-infected E. coli expressing H. pylori AddAB, confirmation, AddAB inhibitor project, absorbance, E. coli V3065, T4 phage, triplicate. shares compounds with AddAB inh. OD; T4 phage with gene 2 nonsense mutations. inhibition, % at 11.9 µM. 64% of 880 active. AID 488942, 2010;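 active = mean inhibition above a set limit taken from the earlier primary screen, cut at about 13% in these data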;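 also: higher means less bacterial growth since AddAB block lets phage replicate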
RecBCD counter = growth loss of RecBCD+ E. coli with mutant T4 phage, counter-screen for AddAB inhibitor project, absorbance, V66 E. coli. shares compounds with AddAB inh. OD growth. inhibition, % at 11.9 µM. 73% of 880 active;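 active = mean inhibition above the mean of solvent-only control wells plus 3 SD, cut at about 4% in these data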;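 also: optical density read after an 18 h incubation at 37 °C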
Bact viability = bacterial viability inhibition counter-screen, confirmation, counter-screen for AddAB inhibitor project, absorbance | shares compounds with AddAB inh | absorbance (AddAB counterscreen) | inhibition, % at 11.9 µM | 35% of 880 active | AID 488956, 2010; in the data active = inhibition above about 25%
RecBCD conf = growth loss of phage-infected RecBCD+ E. coli, confirmation, RecBCD inhibitor project, absorbance, E. coli V66, T4 gene 2 phage. shares compounds with phage Ecoli inh. E. coli V66 + T4 2- phage, growth OD. 45% of 890 active. inhibition, % at 11.9 µM;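 active = mean inhibition over triplicates exceeding the hit threshold derived in the original primary screen, cut at about 11% in these data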
Ecoli viability = E. coli viability inhibition, counter-screen for RecBCD inhibitor project, absorbance, high throughput | shares compounds with phage Ecoli inh | absorbance (OD) growth | inhibition, % at 11.9 µM | 29% of 890 active; in the data active = inhibition above about 20%;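 also: E. coli strain V66 grown with compound alone and no phage infection; 0% = bacteria with DMSO vehicle only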
AddAB counter = growth loss of phage-infected AddAB-carrying E. coli, confirmation, counter-screen for RecBCD inhibitor project, absorbance, E. coli V3065, T4 phage | shares compounds with phage Ecoli inh | E. coli expressing H. pylori AddAB + T4 phage, OD growth; gene 2 mutant T4, recBCD-deleted host | inhibition, % at 11.9 µM | 45% of 890 active | AID 651984, 2013;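 active = mean inhibition above the solvent-only control wells' mean plus 3 SD, cut at about 22% in these data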;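 also: higher means less bacterial growth from phage killing when AddAB is blocked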
* marks the source's active call; other numbers are inactive results; x = not tested or not shown; ! = repeats disagree. Compounds with a hit are over-represented: about 0.5% of the library has one in this group of screens.

SMILES	E coli growth-1	Tat transport	E coli growth-2	AddAB inh	phage Ecoli inh	others
COCCNC(=O)Cn1cc(C(=O)c2ccccc2F)c2ccccc21	-1	-1	0.65	-2	44*	RecBCD conf=-2;Ecoli viability=-2;AddAB counter=-3
CCCCCCCCCCCCCCCC[N+](C)(C)C	2	32	0.069*	-1	1
O=c1c2ccccc2nc(/C=C/c2ccc([N+](=O)[O-])o2)n1-c1ccc(O)cc1	x	-4	0.67	x	12*	RecBCD conf=6;Ecoli viability=9;AddAB counter=40*
COC(=O)C1=C(c2ccc(Cl)c(C(F)(F)F)c2)CC2CCC1N2C(=O)NC(C)C (configuration not stated)	x	x	0.7	x	x
Cc1cccc(-n2c(/C=C/c3ccc([N+](=O)[O-])o3)nc3ccccc3c2=O)c1	3	-4	0.65	5	2
COC(=O)C1=C(c2cc3ccccc3s2)CC2CCC1N2C(=O)N1CCC(C)CC1 (configuration not stated)	x	x	0.7	x	x
CN1C(=O)NC(=O)/C(=C\c2ccc([N+](=O)[O-])o2)C1=O	-4	0	x	-2	x
Cc1c2ccncc2c(C)c2c1[nH]c1ccccc12	14*	-10	0.42*	13*	x	AddAB conf=9;RecBCD counter=0;Bact viability=11
O=C(Cc1cccs1)N1CCC2(CC1)OCCO2	11*	-3	0.68	8	1
COC(=O)C1=C(c2ccc(F)cc2OCc2ccccc2)CC2CCC1N2C(=O)NCc1ccccc1Br (configuration not stated)	x	x	0.73	x	x
CN(C)C1(c2nnnn2-c2ccc(Cl)cc2)CCCCC1	1	-2	x	10	3
O=[N+]([O-])c1ccc(N2CCOCC2)c2c1no[n+]2[O-]	x	x	x	x	17*	RecBCD conf=11;Ecoli viability=13;AddAB counter=98*
O=c1[nH]sc2cc(F)ccc12	x	-20	0.49*	x	-1
CN(C)C1C(=O)C(C(N)=O)=C(O)C2(O)C(=O)C3=C(O)c4c(O)cccc4C(C)(O)C3CC12 (configuration not stated)	94*	147*	x	85*	x	AddAB conf=94*;RecBCD counter=93*;Bact viability=92*
CC(C)(C)[C@]1(O)CC2OC(=O)C[C@@]23C(=O)OC2OC(=O)C(O)[C@]213 (some centres not stated)	x	x	0.68	x	x
COC(=O)C1=C(c2cccc(OC)c2OC)CC2CCC1N2C(=O)NCCCOC(C)C (configuration not stated)	x	x	0.7	x	x
CC(Cc1ccccc1)NC(=O)CCCCC(=O)NC(C)Cc1ccccc1 (configuration not stated)	0	1	x	0	14*	RecBCD conf=-3;Ecoli viability=-2;AddAB counter=-2
C[C@]12CCC(O)CC1CCC1C2CC[C@]2(C)C(=O)CCC12 (some centres not stated)	x	x	0.68	x	x
O=[N+]([O-])c1ccc(N2CCOCC2)c2cccnc12	2	-2	0.69	2	4
COC(=O)C1=C(c2ccc(OC(F)(F)F)cc2)CC2CCC1N2C(=O)NCCNC(C)=O (configuration not stated)	x	x	0.7	x	x
CC1CN(C2CCC(C#N)(c3ccc(F)cc3)CC2)CC[C@]1(C(=O)O)c1ccccc1 (some centres not stated)	x	x	0.69	x	x
O=[N+]([O-])c1oc2ccc3ccccc3c2c1CCO	x	-8	x	x	100*	RecBCD conf=104*;Ecoli viability=105*;AddAB counter=103*
COc1cc2c3c(c1OC)Oc1ccc(cc1)C[C@H]1c4c(cc(OC)c(OC)c4Oc4ccc(cc4)C[C@@H]3N(C)CC2)CCN1C	0	54*	x	3	1
Oc1cc(Cl)c(Cl)c(Cl)c1Cl	x	-9	x	x	13*	RecBCD conf=14*;Ecoli viability=19;AddAB counter=17
COc1cc2c3c(c1OC)Oc1ccc(cc1)CC1c4c(cc(OC)c(OC)c4Oc4ccc(cc4)CC3N(C)CC2)CCN1C (configuration not stated)	x	x	0.69	x	x
SMILES	E coli growth-1	Tat transport	E coli growth-2	AddAB inh	phage Ecoli inh	others
c1ccc2c(c1)[nH]c1cnccc12	3	8	0.63	4	4
Cn1ncnc2c(=O)n(C)c(=O)nc1-2	45*	128*	0.048*	47*	x	AddAB conf=73*;RecBCD counter=76*;Bact viability=79*
COC(=O)C1=C(c2ccc(F)cc2F)CC2CCC1N2C(=O)NCCOc1ccccc1 (configuration not stated)	x	x	0.69	x	x
COC1C(OC(=O)c2ccc(C)[nH]2)C(O)C(Oc2ccc3c(O)c(NC(=O)c4ccc(O)c(CC=C(C)C)c4)c(=O)oc3c2Cl)OC1(C)C (configuration not stated)	-1	-24	0.052*	3	9
Oc1cc(Cl)c(Cl)c(Cl)c1	x	-13	0.068*	x	3
COC(=O)C1=C(c2ccc(Cl)c(C(F)(F)F)c2)CC2CCC1N2C(=O)NC1CCCCC1 (configuration not stated)	x	x	0.71	x	x
COC(=O)C1=C(c2cc3ccccc3s2)CC2CCC1N2C(=O)N1CCC(O)CC1 (configuration not stated)	x	x	0.73	x	x
COC(=O)C1=C(c2ccc(C(C)=O)cc2)CC2CCC1N2C(=O)N1CCC(O)CC1 (configuration not stated)	x	x	0.71	x	x
CN1C(=O)NC(=O)/C(=C/c2ccc([N+](=O)[O-])o2)C1=O	2	x	0.3*	3	2
CN(C)C(=S)SSC(=S)N(C)C	-1	12	0.49*	0	5
O=C(Cn1cc(C(=O)c2ccccc2F)c2ccccc21)NCc1ccco1	3	-4	0.66	2	0
N#CC1c2ccccc2-n2nncc2CN1Cc1cc(Cl)cc(Cl)c1 (configuration not stated)	x	56*	x	x	4
CC(C)CC(N(C)C)C1(c2ccc(Cl)cc2)CCC1 (configuration not stated)	27*!	-6	0.52*!	37*!	2	AddAB conf=100*;RecBCD counter=3;Bact viability=67*

High-throughput results from PubChem.
